MEKK2wt PB1 HTS: raises or lowers MEK5 binding to wildtype human MEKK2 PB1 domain; bead flow cytometry, Alexa488-MEK5 binding to MEKK2 WT; actives lie on both sides; binding response (% of control), % at 10 µM; 290,000 tested, 1.1% active; in the data active = binding response below about 67% or above about 130%
MEKK3 PB1 HTS: MEKK3-MEK5 PB1 interaction, increase or decrease; Q99759; bead-based flow cytometry, Alexa488-MEK5 binding to MEKK3; actives lie on both sides; 0 = blocked by unlabeled MEK5, 100 = vehicle; binding response (% of control), % at 10 µM; 290,000 tested, 1.4% active;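 active = binding response more than 3 SD above or below the average of its plate-row segment, actives on both sides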;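 note: Alexa488 bead fluorescence after subtracting the streptavidin-only scavenger bead signal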
Target sequence (Q99759 whole entry, looked up): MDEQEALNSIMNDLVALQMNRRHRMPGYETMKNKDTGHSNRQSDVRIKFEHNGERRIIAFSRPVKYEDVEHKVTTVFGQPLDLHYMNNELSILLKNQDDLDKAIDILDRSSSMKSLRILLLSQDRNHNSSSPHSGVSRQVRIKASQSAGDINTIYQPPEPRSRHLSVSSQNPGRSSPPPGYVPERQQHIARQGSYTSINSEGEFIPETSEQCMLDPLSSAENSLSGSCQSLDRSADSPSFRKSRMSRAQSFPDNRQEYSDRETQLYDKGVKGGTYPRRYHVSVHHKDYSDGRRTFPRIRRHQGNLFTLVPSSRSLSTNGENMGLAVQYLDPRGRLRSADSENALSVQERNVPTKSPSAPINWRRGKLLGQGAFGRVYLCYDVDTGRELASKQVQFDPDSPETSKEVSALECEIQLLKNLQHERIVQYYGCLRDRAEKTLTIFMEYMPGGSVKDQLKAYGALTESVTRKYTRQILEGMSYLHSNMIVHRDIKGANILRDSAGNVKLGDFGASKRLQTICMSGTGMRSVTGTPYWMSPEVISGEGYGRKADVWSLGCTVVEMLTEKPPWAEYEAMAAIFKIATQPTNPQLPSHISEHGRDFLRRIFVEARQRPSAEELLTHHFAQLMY
MEKK2 mut-MEK5: signal of MEK5 binding to mutant human MEKK2 PB1 domain | bead flow cytometry, Alexa488-MEK5 binding to MEKK2 mutant | percent response, % at 10 µM | 290,000 tested, 0.35% active | AID 1530; in the data active = percent response above about 24%, passing the limit was not always enough
GRK2 aptamer HTS: inhibitors of human GRK2 displacing RNA aptamer | P25098 | bead flow cytometry, FAM-aptamer displacement from GRK2 | inhibition of aptamer binding, % at 10 µM | 330,000 tested, 0.59% active | AID 488847;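 active = inhibition of aptamer binding above 40%, roughly 3 SD of noise, on plates passing a quality check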;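 note: median bead fluorescence of bound FAM aptamer so fluorescent compounds give negative values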
MEKK2wt confirm: raises or lowers MEK5 binding to wildtype human MEKK2, retest | AID 1892 | 5,900 tested, 2.4% active | bead flow cytometry, Alexa488-MEK5 binding to MEKK2 WT; actives lie on both sides | binding response (% of control), % at 10 µM | shares compounds with MEKK3 PB1 HTS; in the data active = binding response below about 16% or above about 210%; inactive = in between
MEKK2mut confirm: signal of MEK5 binding to mutant human MEKK2, retest; shares compounds with MEKK3 PB1 HTS; bead flow cytometry, Alexa488-MEK5 binding to MEKK2 mutant; percent response, % at 10 µM; 5,900 tested, 2% active; AID 1893; in the data active = percent response mostly above about 71%, no sharp cut-off; inactive = mostly below about 38%;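 note: higher means compound restores mutant binding toward wildtype level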
MEKK3 confirm: confirmation of inhibitors of MEK5 binding to human MEKK3; shares compounds with MEKK3 PB1 HTS; 5,900 tested, 1.8% active; AID 1894; binding response (% of control), % at 10 µM; bead flow cytometry, Alexa488-MEK5 binding to MEKK3; stronger effect = lower value;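 active = binding response below 72% of control, or above a set upper limit, though filed actives all read lower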;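 note: 100% = DMSO only wells and 0% = binding blocked by excess unlabeled MEK5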
* = called active by the depositor; nt = no result shown; [ ] = another dose, or the depositor's remark. A selection: hits, their analogues and other compounds. The true share with any hit is near 2.5%.

SMILES	MEKK2wt PB1 HTS	MEKK3 PB1 HTS	MEKK2 mut-MEK5	GRK2 aptamer HTS	MEKK2wt confirm	MEKK2mut confirm	MEKK3 confirm
Cc1cccc2cncc(OCc3nnc(SC(F)F)n3C)c12	80	73*[inhibitor]	-2	0	107	5	108
Cc1ccc2c(c1)N(C(=O)CCC(=O)NCCCN1CCC(Cc3ccccc3)CC1)CCO2	142*	103	25*	0	159	39	112
CCc1ccccc1NC(=O)CSc1nc2n[nH]c(C)c2c(=N)n1-c1cccc(OC)c1	140*	114	19	0	109	1	101
Cc1ccc(C)c(NC(=S)N=Nc2c(O)n(C)c3ccc(S(=O)(=O)N4CCOCC4)cc23)c1	102	62*[inhibitor]	1	0	81	-12	83
Cc1[nH]n(-c2ccccc2)c(=O)c1/C=N/NC(=O)COc1ccccc1[N+](=O)[O-]	109	158*	1	2	106	2	105
COc1ccc(S(=O)(=O)N2CCCCCC2)cc1NC(=O)c1c2c(nc3ccccc13)CCN(Cc1ccccc1)C2	107	105	-1	1	nt	nt	nt
CCOc1ccc(CCNC(=O)COC(=O)c2cccnc2OCC)cc1OCC	104	103	5	1	nt	nt	nt
C=CC(C)(O)CCC=C(C)C (stereo not drawn)	nt	nt	nt	0	nt	nt	nt
CN(C)CCCN(C(=O)c1ccc(S(=O)(=O)N2CCOCC2)cc1)c1nc2cc3c(cc2s1)OCO3	106	100	4	0	nt	nt	nt
CCOC(=O)c1c(NC(=O)CSc2nnc3c(n2)[nH]c2ccccc23)sc2c1CCN(C)C2	144*	107	15	0	137	20	102
CCc1ccc2nc(N(CCCN(C)C)C(=O)c3ccc(S(=O)(=O)N4CCc5ccccc5C4)cc3)sc2c1	176*	106	28*	18	197	60	96
COc1cccc(C2CC(=O)Nc3cc4c(cc32)CCC4)c1 (stereo not drawn)	105	100	0	12	nt	nt	nt
Cc1cc(C(=O)COC(=O)Cc2n[nH]c(=O)c3ccccc23)c(C)n1-c1ccc2c(c1)OCO2	105	139*	2	0	110	6	104
CC(C)C[C@@H](CO)N1CCN(C)CCC1=O	96	102	-3	0	nt	nt	nt
Cc1cc(=O)n(CCC(=O)O)c2ccccc12	102	103	2	0	nt	nt	nt
Cc1cccc(NC(=O)CN2CCN(CC(=O)Nc3cccc(C)c3)CC2)c1	91	82*[inhibitor]	-10	0	109	1	105
O=C(CSc1nnc(-c2ccco2)o1)N1CCN(c2ccccc2)CC1	122	136*	5	0	106	2	106
CCN1CCN(CCNC(=O)c2ccc(/C=C3\Sc4ccccc4N(Cc4ccccc4F)C3=O)cc2)CC1	121	103	2	0	nt	nt	nt
COc1ccc(NC(=O)CN(C)C(C)C(=O)N2CCCCC2)cc1 (stereo not drawn)	97	99	-4	2	nt	nt	nt
O=C(NCc1cccc(F)c1)c1cccc2c1C(=O)c1ccc(N3CCC(Cc4ccccc4)CC3)cc1S2(=O)=O	nt	nt	nt	1	nt	nt	nt
O=c1cc(NS(=O)(=O)c2ccccc2)nc(SCc2ccc(Cl)cc2)[nH]1	105	129*	1	2	98	-9	99
Cc1n[nH]c(C)c1Sc1ccccc1[N+](=O)[O-]	82	57*[inhibitor]	-3	0	101	-3	100
Cc1cccc(N2CCN(C(=O)Cc3cn(C)c4ccccc34)CC2)c1C	117	130*	5	1	95	-9	93
CCOc1cc(C)c(Cl)cc1S(=O)(=O)n1ccnc1	105	100	6	0	nt	nt	nt
Cc1ccc(C)c(-n2c(SCC(=O)Nc3nnc(C)s3)nnc2-c2ccoc2C)c1	2.0*[inhibitor]	2.0*[inhibitor]	-21	0	109	16	110
SMILES	MEKK2wt PB1 HTS	MEKK3 PB1 HTS	MEKK2 mut-MEK5	GRK2 aptamer HTS	MEKK2wt confirm	MEKK2mut confirm	MEKK3 confirm
COc1ccc(-c2cn3cccnc3n2)cc1NC(=O)c1cc(OC)c(OC)c(OC)c1	27*[inhibitor]	20*[inhibitor]	-21	6	100	-3	97
COc1ccc(OC)c(N(CC(=O)Nc2ccccc2)S(C)(=O)=O)c1	101	100	3	0	nt	nt	nt
O=c1[nH]ncc2c3ccccc3n(Cc3ccccc3F)c12	101	102	1	2	nt	nt	nt
N#C/C(=C/c1cn(CC(=O)O)c2ccccc12)C(=O)Nc1ccccc1	41*[inhibitor]	100	5	0	96	0	100
Cc1ccc(S(=O)(=O)n2[nH]c(=O)cc2NC(=O)c2cccs2)cc1	-4.0*[inhibitor]	1.0*[inhibitor]	2	0	94	-5	98
Fc1cccc(Nc2nc(Cl)nc(Cl)n2)c1	3.0*[inhibitor]	3.0*[inhibitor]	-22	0	104	5	103
O=C(/C=C/Nc1cccc(C(F)(F)F)c1)C(F)(F)F	nt	nt	nt	0	nt	nt	nt
CC(C)NC(=O)C(=O)NNC(=O)C12CC3CC(CC(C3)C1)C2	103	110	24*	0	107	0	102
CCc1nc2ccccc2c(=O)n1NCCc1ccccc1	99	99	2	0	nt	nt	nt
COC(=O)Cc1cc(=O)n(-c2nc3ccccc3[nH]2)[nH]1	80	73*[inhibitor]	-4	0	98	0	101
Cc1nc(N)nc(Cl)c1Cc1ccc(Cl)cc1	100	98	-2	0	nt	nt	nt
Cc1ccc2sc(N(CCCN(C)C)C(=O)CN3C(=O)c4ccccc4C3=O)nc2c1C	150*	106	33	0	132	13	101
CC(C)Cc1ccc(S(=O)(=O)NCC2CCCO2)cc1 (stereo not drawn)	109	103	9	0	nt	nt	nt
COc1ccc(Cl)cc1C(=O)Nn1c(-c2cccs2)nc2ccccc2c1=O	104	104	0	2	nt	nt	nt
CCc1ccc(N(CC(=O)N2CCN(Cc3ccccc3)CC2)S(C)(=O)=O)cc1	104	102	1	2	nt	nt	nt
COc1cc(CCCN2C(N)=NC[C@@H]2Cc2ccccc2)cc(OC)c1OC	100	97	4	0	nt	nt	nt
COc1ccc(OC2OC3COC(C)(C)OC3C(O)C2NC(C)=O)cc1 (stereo not drawn)	101	115	24*	1	101	-1	100
C[C@]12c3[nH]c4cc(-c5ccco5)ccc4c3CCN1C(=O)[C@@H](CC(=O)NCc1cccc(C(F)(F)F)c1)C[C@@H]2C(=O)N1CCCCC1	nt	nt	nt	0	nt	nt	nt
CCOC(=O)c1cc(-c2ccccc2)sc1NC(=O)CC	102	105	2	7	nt	nt	nt
CCC(=O)Nc1nnc(SCc2cccc(F)c2)s1	96	100	-1	0	nt	nt	nt

Compound activity as filed in PubChem BioAssay.
